# Source: PubChem BioAssay (several laboratories)
# HSF1 inh: HSF1 inhibition; NIH3T3-HGL HSE-luciferase, MG132-induced, luminescence 8 h; hits give low values; 300,000 compounds, 0.77% hits; activity change, negative = inhibition, % at 7.5 µM (by protocol);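 active means more than half of replicate wells show activity change below -50%, luminescence cut by over half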;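 further: luciferase reports HSF-1 transcriptional activity via heat shock element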
# TLR4-MyD88 BLA: inhibitors of human TLR4-MyD88 binding. 200,000 compounds, 0.18% hits. O00206+Q99836. HeLa CL3-4 TLR4/MyD88 BLA complementation, FRET ratio. inhibition, % at 8.4 µM; in the data active means inhibition above about 25%
# Target sequence (O00206 whole entry, looked up): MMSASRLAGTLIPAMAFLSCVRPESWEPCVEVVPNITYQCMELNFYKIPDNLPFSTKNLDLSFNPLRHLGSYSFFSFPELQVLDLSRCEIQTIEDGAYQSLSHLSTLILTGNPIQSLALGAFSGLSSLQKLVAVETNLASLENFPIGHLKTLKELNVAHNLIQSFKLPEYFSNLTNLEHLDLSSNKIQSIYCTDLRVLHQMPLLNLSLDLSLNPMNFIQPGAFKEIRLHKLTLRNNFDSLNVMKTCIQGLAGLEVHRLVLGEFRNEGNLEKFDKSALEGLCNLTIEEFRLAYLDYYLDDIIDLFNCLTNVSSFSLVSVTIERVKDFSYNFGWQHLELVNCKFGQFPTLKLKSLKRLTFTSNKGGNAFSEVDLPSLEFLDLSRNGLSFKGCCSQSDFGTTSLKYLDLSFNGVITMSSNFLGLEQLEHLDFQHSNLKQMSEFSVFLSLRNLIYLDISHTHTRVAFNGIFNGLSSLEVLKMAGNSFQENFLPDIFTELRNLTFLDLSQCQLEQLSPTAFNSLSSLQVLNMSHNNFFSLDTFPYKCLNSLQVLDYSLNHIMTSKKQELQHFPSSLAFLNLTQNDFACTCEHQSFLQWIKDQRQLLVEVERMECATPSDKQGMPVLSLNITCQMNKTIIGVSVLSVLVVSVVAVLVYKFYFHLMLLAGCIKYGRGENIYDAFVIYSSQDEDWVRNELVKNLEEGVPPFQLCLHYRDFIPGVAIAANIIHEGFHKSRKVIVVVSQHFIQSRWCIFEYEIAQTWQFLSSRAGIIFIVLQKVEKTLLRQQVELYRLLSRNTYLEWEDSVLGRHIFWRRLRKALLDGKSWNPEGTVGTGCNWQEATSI
# Target sequence (Q99836 whole entry, looked up): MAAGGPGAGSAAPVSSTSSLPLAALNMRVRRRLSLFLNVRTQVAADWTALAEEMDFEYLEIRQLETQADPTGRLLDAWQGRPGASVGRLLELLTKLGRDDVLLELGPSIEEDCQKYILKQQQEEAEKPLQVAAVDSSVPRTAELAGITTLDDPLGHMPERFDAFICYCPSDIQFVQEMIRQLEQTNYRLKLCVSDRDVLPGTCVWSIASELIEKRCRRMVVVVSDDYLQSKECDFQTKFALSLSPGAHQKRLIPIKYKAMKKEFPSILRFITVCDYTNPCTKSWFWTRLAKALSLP
# TLR9-MyD88 inh: blocks human TLR9 binding to MyD88; Q9NR96+Q99836; AID 504734; 340,000 compounds, 0.21% hits; inhibition, % at 4.98 µM; CHO BLA complementation TLR9-MyD88, CCF4 FRET ratio;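 active means inhibition above the mean over all tested compounds plus 3 SD, cut at about 21% in these data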
# HSF1 activator: increases HSF-1 driven luciferase reporter signal | 300,000 compounds, 1.7% hits | NIH3T3-HGL HSF-1 luciferase reporter, MG132, 8 h; 100% = twice DMSO control signal | activation, % at 9 µM | AID 504408;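 active means mean replicate activation of at least 50% with a set share of replicates each reaching 50%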
# NOD2 RIPK2 PPI: NOD2-RIPK2 protein interaction inhibition; O43353; CHO BLA complementation NOD2-RIPK2, CCF4 ratio; inhibition, % at 4.98 µM; 360,000 compounds, 0.38% hits; AID 624267; in the data active means inhibition above about 21%
# Numbers stand for hits; – = inactive; · = no result shown. Compounds with a hit are over-represented: about 2.4% of the library has one in this group of screens.
SMILES,HSF1 inh,TLR4-MyD88 BLA,TLR9-MyD88 inh,HSF1 activator,NOD2 RIPK2 PPI
C=CCOc1ccc(/C=C2\SC(=S)N(NS(=O)(=O)c3ccc(C)cc3)C2=O)cc1,–,·,–,–,–
Cn1c(=O)c2c(nc(Sc3ncnn3CC(=O)NC3CCCCC3)n2C)n(C)c1=O,–,·,–,–,–
COc1ccc(Cl)c(-c2cc(C(=O)Nc3ccccc3)[nH]n2)c1,·,·,·,·,–
Cc1ccsc1C(C(=O)NCc1ccccc1)N(C(=O)c1csnn1)c1ccccc1 (stereo not drawn),–,·,–,–,–
CCN(CC)CCNC(=O)C1c2cc(OC)c(OC)cc2C(=O)N2CCc3ccccc3C12 (stereo not drawn),·,–,–,·,–
CS(=O)(=O)c1ccc(Cl)c(NC(=O)CSc2nnc3n2CCCCC3)c1,·,·,–,·,–
CCC(C)NC(=O)c1csc2c1CCCCC2 (stereo not drawn),–,–,–,67,–
COC(=O)CNc1c(-c2ccccn2)nc2ccc(Br)cn12,–,–,–,63.9,–
CC(Sc1nnc(Cc2cccs2)n1C1CC1)C(=O)NC1CCS(=O)(=O)C1 (stereo not drawn),·,·,–,·,–
COc1ccc(C(=O)Nc2nc3ccccc3s2)cc1OC,–,–,–,71,–
COc1ccc(F)cc1-c1cc(C(=O)NCc2cc(C(F)(F)F)cc(C(F)(F)F)c2)[nH]n1,·,·,·,·,–
Cc1ccc(N2C(=O)c3cccc4c([N+](=O)[O-])ccc(c34)C2=O)c2cccnc12,–,·,–,–,–
CN(Cc1ccccc1)Cc1c(O)ccc2ccccc12,–,·,–,–,–
COc1cc(/C=C(\C#N)c2nc3ccc(C)cc3[nH]2)c([N+](=O)[O-])cc1OC,–,–,–,64,–
COc1ccccc1/C=C/C=C1N=C(/C=C/c2ccc(Cl)cc2)OC/1=O,–,–,–,–,–
C/C(=N/NC(=O)c1ccoc1C)C12CC3CC(CC(C3)C1)C2,–,–,–,59,–
Cc1ccc(S(=O)(=O)NC(CC(=O)OCc2ccccc2)C(=O)OCc2ccccc2)cc1 (stereo not drawn),·,·,–,·,–
CCOC(=O)CN1C=C(c2ccc3ccccc3n2)C(C[N+](=O)[O-])c2ccccc21 (stereo not drawn),–,–,–,94,–
COc1ccc(-c2nc3n(c(=O)c2C#N)CCS3)cc1,–,–,–,–,–
C#CCOCCOCCOCCNc1nc(N2CCOCC2)nc(N2CCN(C(=O)[C@H](CO)n3cc([C@@H](N)C(C)C)nn3)CC2)n1,·,·,–,·,–
CSc1cccc(NC(=O)c2cccc3cccnc23)c1,–,·,–,54,–
CN1C(C(=O)Nc2ccc(OC(F)(F)F)cc2)=CC(c2cccs2)=NS1(=O)=O,-74,·,–,–,–
Cc1cc([N+](=O)[O-])ccc1NC(=O)c1ccco1,–,–,–,–,–
Cc1ncc([N+](=O)[O-])n1CC(=O)Nc1ccc(F)cc1,-74,·,–,–,–
O=C(Nc1ccc(Oc2ccccc2)cc1)c1csc(COCCO)n1,·,·,·,·,–
SMILES,HSF1 inh,TLR4-MyD88 BLA,TLR9-MyD88 inh,HSF1 activator,NOD2 RIPK2 PPI
COc1cccc(COC(=O)Nc2ccccc2F)c1,–,·,–,73.9,–
Oc1c(CN2CCCCC2)cc(Br)c2cccnc12,-60,–,–,–,–
CCCCCCCCN1C(=O)[C@H](CC(=O)N2CCC(c3ccccc3)CC2)C[C@@]2(C(=O)OC)CC(C)(C)CC=C12,·,·,·,·,–
CSc1ccccc1C(=O)Nc1cc(C)ccc1C,–,–,–,58,–
Cc1cc(C)n2nc(C(=O)OCC(=O)N(Cc3ccccc3)C(C)C)nc2n1,·,·,–,·,–
CCn1c(=O)c2c3c(sc2n2cnnc12)CCC3,-58.3,–,–,–,–
Cn1c(=O)c(=O)n(C)c2cc(S(=O)(=O)Nc3ccc4c(c3)OCCO4)ccc21,-60,–,–,–,–
COc1cccc(-c2oc3c(c2C(=O)OCCN2CCCCC2)C(O)CCC3)c1 (stereo not drawn),·,·,·,·,–
COc1cc(/C=c2\s/c(=C(/C#N)C(=O)N3CCCC3)n(-c3ccccc3)c2=O)ccc1O,·,–,–,·,–
CS(=O)c1nc(-c2ccc(Br)cc2)cc(-c2ccccc2)c1C#N (stereo not drawn),–,–,–,56,–
Cc1cc(NC(=O)c2ccno2)no1,–,·,–,–,–
COC(=O)[C@@H]1C[C@]2(OC(=O)c3ccccc3)C=CC(=O)C[C@@H]2N1C(=O)OCc1ccccc1,–,–,–,73,–
Nc1nc(NCCc2ccccc2)nc(NCCO)c1[N+](=O)[O-],–,·,–,–,–
c1ccc2c3c([nH]c2c1)CCNC3,–,·,–,161.6,–
CCN1CCN(Cc2ccc(NC(=O)c3ccc(C)c(NC(=O)c4cccc5[nH]ccc45)c3)cc2C(F)(F)F)CC1,-55,·,–,–,–
Cc1cc(NC(=O)c2ccc([N+](=O)[O-])o2)ccc1NC(=O)c1ccco1,–,–,–,72.3,–
Cc1cccc(/C=N/NC(=O)Cc2ccc(Cl)cc2)c1O,–,·,–,–,–
O=C(Nc1ccc(S(=O)(=O)Nc2ccccn2)cc1)c1ccc(Cl)cc1Cl,–,·,–,–,–
CCCn1c(NC(=O)c2cccc(S(=O)(=O)N3CCCC3)c2)nc2ccccc21,-54,–,–,–,–
CC1(C(=O)NCc2ccccc2)CCC(=O)N1CCOc1ccccc1 (stereo not drawn),·,·,·,·,–
O=C(COC(=O)c1cnccn1)NCc1ccccc1Cl,·,·,–,·,–
COc1ccc(-n2c(=S)[nH]c3cc(C(=O)Nc4ccc(F)cc4)ccc3c2=O)c(OC)c1,–,·,–,87,–
Cc1[nH]c(=O)c(C#N)c2c1CCCC2,–,–,–,–,–
O=[N+]([O-])c1cc([N+](=O)[O-])c2cc3ccccc3nc2c1,–,·,–,139.2,–
COc1cc(OC)c(OC)cc1CNC(=O)c1cc(S(=O)(=O)N2CCOCC2)ccc1F,·,·,–,·,–
SMILES,HSF1 inh,TLR4-MyD88 BLA,TLR9-MyD88 inh,HSF1 activator,NOD2 RIPK2 PPI
O=C1CCc2cc(S(=O)(=O)Nc3ccccc3F)ccc2N1,·,·,–,·,–
O=S(=O)(Nc1cccc(-n2cnnn2)c1)c1cc(Cl)ccc1Cl,-88,·,–,–,–
Cc1cc(C)n(-c2nc3ccccc3nc2N2CCN(C(=O)c3ccc(F)cc3)CC2)n1,–,–,–,62.2,–
CCCCN(C(=O)c1ccc2c(c1)OCCO2)c1c(N)n(CC(C)C)c(=O)[nH]c1=O,–,·,–,–,–
Cc1nn(-c2cccc(Cl)c2)c2c1C(c1ccncc1)C(C#N)=C(N)O2 (stereo not drawn),–,–,–,82.1,–
O=C(CC(Nc1ccccc1Cl)C(=O)OCC(=O)c1cccs1)c1ccccc1 (stereo not drawn),-58.2,–,–,–,–
CC1CCN(CCCNC(=O)c2ccc3c(=O)n(Cc4ccc(Cl)cc4)c(=S)[nH]c3c2)CC1,–,–,–,79,–
Oc1c(Cl)cc(CN2CCOCC2)c2cccnc12,·,·,–,·,–
C=CCN(C(=O)CCC(=O)Nc1cc(C)on1)C(C(=O)NC(C)(C)C)c1cccc(OC)c1OC (stereo not drawn),–,–,–,83,–
CCCCOc1cccc(C2C(C(=O)c3cccs3)=C(O)C(=O)N2Cc2cccnc2)c1 (stereo not drawn),-64,–,–,–,–
c1ccc(N2CCN(c3nc(NCc4ccco4)c4ccccc4n3)CC2)cc1,–,–,–,–,–
